{"source": "PubChem BioAssay (NCI)", "note": "About 83,000 compounds went through this panel and 20% of them were active in at least one assay; those are over-represented in the sample as a whole.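 Step 1: grow cells in 96-well plates. Step 2: add test compound at a single concentration. Step 3: incubate 48 h. Step 4: record percent growth.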 A number with no mark means an inactive call. Activity calls are given as the source filed them. The calls were made as follows: active = growth percent below 10; inactive = the rest."}
{"system": "OVCAR-3 ovarian", "test": "NCI-60 one-dose screen, 48 h (100 = growth as untreated, 0 = no growth, -100 = all killed)", "conditions": "10 µM unless noted"}
{"compound": "O=c1[nH]c2ccc(Cl)cc2cc1CSc1ccccc1Nc1nccc(-c2ccc(Cl)cc2)n1", "growth": "89.3%"}
{"compound": "C/C(=N/NC(N)=S)c1ccc(Nc2nc(SCC(C)C)nc(-c3ccc(F)cc3)c2C#N)cc1", "growth": "-19.5% (active)"}
{"compound": "CCCCN1C(=O)/C(=c2\\sc3n(c2=O)C2C(NN=3)N(CC)C(=O)N2CC)c2cc(Cl)ccc21", "note": "(stereo not drawn)", "growth": "71.8%"}
{"compound": "COc1cc(-c2nc3ccc(-c4nnc(SCC(=O)Nc5ccc(C(C)=O)cc5)o4)cc3[nH]2)cc(OC)c1OC", "growth": "119%"}
{"compound": "Cn1cc(-c2cc(N)n3nc(-c4cn(C)c5ccc(Br)cc45)cc3n2)c2cc(Br)ccc21", "growth": "109%"}
{"compound": "Cc1cc(C(=O)Nc2sc3c(c2C(N)=O)CCC(=O)C3)ccc1OCCN1CCCCC1", "growth": "97.7%"}
{"compound": "NS(=O)(=O)c1ccc(Nc2nc(SCC(=O)c3ccc(Cl)cc3)nc3ccccc23)cc1", "growth": "102%"}
{"compound": "CC(C)(C)Nc1nc2c(OCCc3ccccc3)cccn2c1-c1ccc(O)cc1", "growth": "74.9%"}
{"compound": "CCOc1ccc2nc(NC(=O)c3ccc(C(F)(F)F)cc3)sc2c1", "growth": "109%"}
{"compound": "N#Cc1c(-c2ccc(Cl)cc2)nc(SCc2ccc([N+](=O)[O-])cc2)nc1N1CCNCC1", "growth": "-32.6% (active)"}
{"compound": "Cc1cccc(/C=C/c2nn3c(-c4ccco4)nnc3s2)c1", "growth": "110%"}
{"compound": "Cc1sc2c(c1C)c(=O)nc1c(-c3nc(-c4ccc(F)cc4)no3)n[nH]n12", "growth": "121%"}
{"compound": "Nc1c(C(=O)Nc2ccc(Cl)cc2)sc2nc(-c3cnccn3)cc(-c3cccs3)c12", "growth": "62.7%"}
{"compound": "O=c1[nH]c2ccccc2cc1CSc1ccccc1Nc1nccc(-c2ccc(C(F)(F)F)cc2)n1", "growth": "69.8%"}
{"compound": "CC(C)(C)Nc1nc2c(OCCc3ccccc3)cccn2c1-c1cccc(F)c1", "growth": "-0.703% (active)"}
{"compound": "CCN1C(=S)N(c2ccccc2)C2NC(=O)N(/N=C/C=C/c3ccccc3OC)C21", "note": "(stereo not drawn)", "growth": "93.9%"}
{"compound": "CCOC(=O)c1csc(NC(=O)CSc2nc3sc4c(c3c(=O)n2-c2ccc(Cl)cc2)CCCC4)n1", "growth": "138%"}
{"compound": "Cc1ccc(CNS(=O)(=O)/N=C2\\NC(=O)NC2=C(Cl)Cl)cc1", "growth": "88.2%"}
{"compound": "CO/N=C1\\CCc2c(sc(NC(=O)c3cccc(C(F)(F)F)c3)c2C(N)=O)C1", "growth": "7.66% (active)"}
{"compound": "O=C(CSc1nc2sc3c(c2c(=O)n1-c1ccc(Cl)cc1)CCCC3)N/N=C/c1ccc(F)cc1", "growth": "133%"}
{"compound": "CN1CCN(Cc2ccc(NC(=O)c3cncc(C#Cc4cnc5[nH]ncc5c4)c3)cc2C(F)(F)F)CC1", "growth": "51.9%"}
{"compound": "CC(C)(C)Nc1nc2c(OCCc3ccccc3)cccn2c1-c1ccc(Cl)cc1", "growth": "6.36% (active)"}
{"compound": "N#Cc1c(-c2ccc(Cl)cc2)nc(SCc2ccccc2)nc1N1CCNCC1", "growth": "50%"}
{"compound": "COc1ccc(/C=C/C(=O)c2ccc(NC(=O)CSc3nnc(-c4ccc5nc(-c6ccc(Cl)cc6)[nH]c5c4)o3)cc2)cc1", "growth": "111%"}
{"compound": "CC(=O)Nc1cc(F)cc(-c2ccc3[nH]cc(-c4ccccc4)c3n2)c1", "growth": "32.5%"}
{"compound": "Fc1ccc(-c2nc(C(Cl)Cl)nc3cc(-c4ccccc4)nn23)cc1", "growth": "-28.1% (active)"}
{"compound": "COc1ccc(NC2=C(Cl)C(=O)C(C)=C(C)C2=O)cc1OC", "growth": "95.6%"}
{"compound": "O=C1[C@H]2Cc3c([nH]c4ccccc34)[C@@H](c3ccc(Br)cc3)N2C(=O)CN1C1CCN(Cc2ccccc2)CC1", "growth": "68.1%"}
{"compound": "Cn1c(SCC(=O)c2cccs2)nc2ccccc2c1=O", "growth": "98%"}
{"compound": "C/C(=C(/c1ccc(Cl)cc1)c1ccc(OCCN)cc1)c1ccc(C)cc1", "growth": "105%"}
{"system": "HS 578T breast", "test": "NCI-60 one-dose screen, 48 h (100 = growth as untreated, 0 = no growth, -100 = all killed)", "conditions": "10 µM unless noted"}
{"compound": "O=c1[nH]c2ccc(Cl)cc2cc1CSc1ccccc1Nc1nccc(-c2ccc(Cl)cc2)n1", "growth": "91.2%"}
{"compound": "CC(C)(C)OC(=O)N1C(=O)c2c(c3c4ccccc4[nH]c3c3ccc4ccccc4c23)C1=O", "growth": "49.7%"}
{"compound": "CNC(=O)c1cc(-c2ccc(NC(=O)Nc3ccc(N4CCN(C)CC4)c(C(F)(F)F)c3)cc2)nc2cccnc12", "growth": "-55.7% (active)"}
{"compound": "C/C(=N/NC(N)=S)c1ccc(Nc2nc(SCC(C)C)nc(-c3ccc(F)cc3)c2C#N)cc1", "growth": "4% (active)"}
{"compound": "CCCCN1C(=O)/C(=c2\\sc3n(c2=O)C2C(NN=3)N(CC)C(=O)N2CC)c2cc(Cl)ccc21", "note": "(stereo not drawn)", "growth": "66.9%"}
{"compound": "COc1cc(-c2nc3ccc(-c4nnc(SCC(=O)Nc5ccc(C(C)=O)cc5)o4)cc3[nH]2)cc(OC)c1OC", "growth": "103%"}
{"compound": "N#Cc1c(-c2ccc(Cl)cc2)nc(SCc2ccc(F)cc2)nc1N1CCNCC1", "growth": "83.3%"}
{"compound": "Cn1cc(-c2cc(N)n3nc(-c4cn(C)c5ccc(Br)cc45)cc3n2)c2cc(Br)ccc21", "growth": "111%"}
{"compound": "Cc1cc(C(=O)Nc2sc3c(c2C(N)=O)CCC(=O)C3)ccc1OCCN1CCCCC1", "growth": "102%"}
{"compound": "NS(=O)(=O)c1ccc(Nc2nc(SCC(=O)c3ccc(Cl)cc3)nc3ccccc23)cc1", "growth": "92.2%"}
{"compound": "CC(C)(C)Nc1nc2c(OCCc3ccccc3)cccn2c1-c1ccc(O)cc1", "growth": "86.7%"}
{"compound": "CCOc1ccc2nc(NC(=O)c3ccc(C(F)(F)F)cc3)sc2c1", "growth": "114%"}
{"compound": "N#Cc1c(-c2ccc(Cl)cc2)nc(SCc2ccc([N+](=O)[O-])cc2)nc1N1CCNCC1", "growth": "52.1%"}
{"compound": "Cc1cccc(/C=C/c2nn3c(-c4ccco4)nnc3s2)c1", "growth": "106%"}
{"compound": "Cc1sc2c(c1C)c(=O)nc1c(-c3nc(-c4ccc(F)cc4)no3)n[nH]n12", "growth": "105%"}
{"compound": "C[C@@H]1CN(c2ccc3ncc(C#Cc4cncc(C(=O)Nc5ccc(CN6CCN(C)CC6)c(C(F)(F)F)c5)c4)n3n2)C[C@H](C)O1", "growth": "-37% (active)"}
{"compound": "Nc1c(C(=O)Nc2ccc(Cl)cc2)sc2nc(-c3cnccn3)cc(-c3cccs3)c12", "growth": "47.1%"}
{"compound": "O=c1[nH]c2ccccc2cc1CSc1ccccc1Nc1nccc(-c2ccc(C(F)(F)F)cc2)n1", "growth": "68.3%"}
{"compound": "Cc1c(Nc2nnc(SCC(=O)Nc3sc4c(c3C#N)CCCC4)s2)c(=O)n(-c2ccccc2)n1C", "growth": "109%"}
{"compound": "CS(=O)(=O)c1ccc(-c2nc3ccccn3c2C=Nc2ccc(Cl)cc2)cc1", "growth": "104%"}
{"compound": "N[C@@H](Cc1cn(-c2c3ccccc3nc3ccccc23)nn1)C(=O)O", "growth": "99.8%"}
{"compound": "CC(C)(C)Nc1nc2c(OCCc3ccccc3)cccn2c1-c1cccc(F)c1", "growth": "-4.86% (active)"}
{"compound": "CCN1C(=S)N(c2ccccc2)C2NC(=O)N(/N=C/C=C/c3ccccc3OC)C21", "note": "(stereo not drawn)", "growth": "78.7%"}
{"compound": "CCOC(=O)c1csc(NC(=O)CSc2nc3sc4c(c3c(=O)n2-c2ccc(Cl)cc2)CCCC4)n1", "growth": "97.3%"}
{"compound": "Cc1ccc(CNS(=O)(=O)/N=C2\\NC(=O)NC2=C(Cl)Cl)cc1", "growth": "66.1%"}
{"compound": "CO/N=C1\\CCc2c(sc(NC(=O)c3cccc(C(F)(F)F)c3)c2C(N)=O)C1", "growth": "5.79% (active)"}
{"compound": "O=C(CSc1nc2sc3c(c2c(=O)n1-c1ccc(Cl)cc1)CCCC3)N/N=C/c1ccc(F)cc1", "growth": "115%"}
{"compound": "CN1CCN(Cc2ccc(NC(=O)c3cncc(C#Cc4cnc5[nH]ncc5c4)c3)cc2C(F)(F)F)CC1", "growth": "20.1%"}
{"compound": "CC(C)(C)Nc1nc2c(OCCc3ccccc3)cccn2c1-c1ccc(Cl)cc1", "growth": "70.3%"}
{"compound": "N#Cc1c(-c2ccc(Cl)cc2)nc(SCc2ccccc2)nc1N1CCNCC1", "growth": "91.1%"}
{"compound": "COc1ccc(/C=C/C(=O)c2ccc(NC(=O)CSc3nnc(-c4ccc5nc(-c6ccc(Cl)cc6)[nH]c5c4)o3)cc2)cc1", "growth": "94.7%"}
{"compound": "CC(=O)Nc1cc(F)cc(-c2ccc3[nH]cc(-c4ccccc4)c3n2)c1", "growth": "10.5%"}
{"compound": "C=CCSc1ccc2c(c1)C(N1CCNCC1)=Nc1ccccc1O2", "growth": "72.1% [8.25 µM]"}
{"compound": "Fc1ccc(-c2nc(C(Cl)Cl)nc3cc(-c4ccccc4)nn23)cc1", "growth": "-7.41% (active)"}
{"compound": "COc1ccc(NC2=C(Cl)C(=O)C(C)=C(C)C2=O)cc1OC", "growth": "91.2%"}
{"compound": "O=C1[C@H]2Cc3c([nH]c4ccccc34)[C@@H](c3ccc(Br)cc3)N2C(=O)CN1C1CCN(Cc2ccccc2)CC1", "growth": "36.7%"}
{"compound": "Cn1c(SCC(=O)c2cccs2)nc2ccccc2c1=O", "growth": "90.8%"}
{"compound": "C/C(=C(/c1ccc(Cl)cc1)c1ccc(OCCN)cc1)c1ccc(C)cc1", "growth": "96.7%"}
